Data reported in ChEMBL document CHEMBL1857833, “Screening and optimization of specific chemical series against human African Trypanosomiasis (HAT)”.
Where “and” joins values, the source holds several entries; their conditions need not be identical. Equal values may be shown once. The whole screen tested about 4,400 compounds, of which about 390 (8.9%) showed an effect of 50% or more. The entries come from a sample that favours strong results as a whole.

Tested on: Trypanosoma brucei
Assay: DNDI: Inhibition of Human African Trypanosomiasis, SBRI 427, in vitro at 2 ug.mL-1
Format: functional

In order of falling “% inhibition” value:
1. Cc1ccc(/C(=N/O)NC2CCC(C)CC2)c(OCc2ccccn2)n1 (stereo unspecified)  100%
2. CC(C)N/C(=N\O)c1cccnc1OCC(C)(C)C  100%
3. COCC(C)N/C(=N\O)c1ccnc(Oc2ccc(Cl)cc2)c1 (stereo unspecified)  99%
4. COCC(C)N/C(=N\O)c1ccnc(Oc2ccc(F)c(Cl)c2)c1 (stereo unspecified)  99%
5. CCC(C)(C)N/C(=N\O)c1cccnc1Oc1ccc2ccccc2c1  99%
6. Cc1cccc(Oc2nc(C)ccc2/C(=N/O)NC2CCCCC2)c1  98%
7. Cc1ccc(/C(=N/O)NC2CC(C)CC(C)(C)C2)c(OCC(C)C)n1 (stereo unspecified)  97%
8. Cc1ccc(/C(=N/O)NC2CCCCC2)c(Oc2ccc3ccccc3c2)n1  97%
9. COc1ccc(-c2nc(CNCCCN3CCCCC3C)co2)cc1 (stereo unspecified)  97%
10. CC(C)COc1ncccc1/C(=N/O)NCC(C)(C)C  95%
11. Cc1cc(C)cc(CN/C(=N\O)c2cccnc2OCC(C)C)c1  92%
12. COCC(C)N/C(=N\O)c1ccnc(Oc2ccc(SC)cc2)c1 (stereo unspecified)  86%
13. COc1ccc(Oc2ncccc2/C(=N/O)NCc2cc(C)cc(C)c2)cc1  79%
14. CCN(/C(=N\O)c1ccnc(Oc2ccc(Cl)cc2)c1)C(C)C  74%
15. CC1CCCCN1CCCNCc1coc(-c2ccc(F)cc2)n1 (stereo unspecified)  72%
16. COCC(C)N/C(=N\O)c1ccnc(Oc2cccc(C(C)C)c2)c1 (stereo unspecified)  71%
17. Cc1cc(C)cc(CN/C(=N\O)c2cccnc2Oc2ccc3ccccc3c2)c1  70%
18. Cc1ccc(/C(=N/O)NC2CC(C)CC(C)(C)C2)c(OCc2ccccn2)n1 (stereo unspecified)  56%
19. COCCN/C(=N\O)c1ccnc(Oc2ccc(Cl)cc2)c1  55%
20. Cc1ccc([C@@H](C)NCc2coc(-c3ccc(O)cc3)n2)cc1  46%
21. Fc1cccc(-c2nc(CNc3cc[nH]n3)co2)c1  45%
22. Cc1ccc(/C(=N/O)NCC2CCCCC2)c(OCc2ccccn2)n1  43%
23. CCN(/C(=N\O)c1ccnc(Oc2ccc(F)c(F)c2)c1)C(C)C  43%
24. COCCN/C(=N\O)c1ccnc(Oc2ccc(OC)cc2)c1  41%
25. Cc1ccc(Oc2nc(C)ccc2/C(=N/O)NCc2ccco2)cc1  37%
26. CC(C)COc1ncccc1/C(=N/O)NCc1ccccc1  37%
27. COc1cccc(-c2nc(CN3CCOCC3)co2)c1  35%
28. COCC(C)N/C(=N\O)c1ccc(Oc2ccc(Cl)cc2)nc1 (stereo unspecified)  31%
29. Cc1ccc(Oc2cc(/C(=N/O)N3CCN(c4ccc(F)cc4)CC3)ccn2)c2c1CCC2  31%
30. Cc1cc(C)cc(CN/C(=N\O)c2cccnc2Oc2ccc(Cl)cc2)c1  31%
31. O/N=C(\NCc1cc(F)ccc1F)c1ccc(Oc2ccc3ccccc3c2)nc1  31%
32. COCCN(/C(=N\O)c1ccnc(Oc2ccc(Cl)cc2)c1)C(C)C  28%
33. CCOc1cccc(-c2nc(CNC(CC)c3ccccc3)co2)c1 (stereo unspecified)  27%
34. CCCN/C(=N\O)c1cccnc1Oc1ccc2ccccc2c1  25%
35. Fc1ccccc1-c1nc(CNCc2cccc3ccccc23)co1  24%
36. O/N=C(\NCc1ccccc1)c1ccnc(Oc2ccc(F)c(Cl)c2)c1  24%
37. CCCN(CC1CC1)/C(=N\O)c1cccnc1Oc1ccccc1OC  24%
38. CCCN(CC1CC1)/C(=N\O)c1ccc(C)nc1Oc1cccc2cnccc12  23%
39. FC(F)(F)CNCc1coc(-c2ccc(Cl)cc2Cl)n1  23%
40. CC1CCCCN1CCCNCc1coc(-c2ccco2)n1 (stereo unspecified)  23%
41. Cc1ccc(/C(=N/O)NC2CCCCC2)c(Oc2cccc(C(C)C)c2)n1  22%
42. COc1ccc(Oc2cc(/C(=N/O)NCc3ccccc3C)ccn2)cc1  21%
43. CC(C)N/C(=N\O)c1cccnc1Oc1ccc2ccccc2c1  21%
44. Cc1ccc(/C(=N/O)N2C(C)C=CC2C)c(Oc2cccc(C(C)C)c2)n1 (stereo unspecified)  20%
45. Cc1ccc(CN/C(=N\O)c2cccnc2Oc2ccc3ccccc3c2)o1  19%
46. CCCCN(CC)Cc1coc(-c2ccccc2Cl)n1  19%
47. Cc1ccc(/C(=N/O)NCc2ccc(C)o2)c(OCc2ccccc2F)n1  18%
48. CCOc1cccc(-c2nc(CN(C)Cc3cc(OC)c(OC)c(OC)c3)co2)c1  18%
49. CC(CCc1ccccc1)NCc1coc(-c2ccc(F)cc2)n1 (stereo unspecified)  17%
50. COC[C@H]1CCCN1Cc1coc(-c2ccc(O)cc2)n1  16%
51. Cc1ccc(Oc2nc(C)ccc2/C(=N/O)NCc2cccs2)cc1  16%
52. Cc1ccc(/C(=N/O)NC2CC2)c(Oc2ccc3ccccc3c2)n1  16%
53. C=CCN(Cc1coc(-c2ccc(C)cc2)n1)C1CCCC1  16%
54. CCN(/C(=N\O)c1ccnc(Oc2ccc(F)c(Cl)c2)c1)C(C)C  14%
55. CC(C)c1ccc(N/C(=N\O)c2cccnc2OCC(C)(C)C)cc1  14%
56. O/N=C(\NCc1c(F)cccc1F)c1ccnc(Oc2ccc(Cl)cc2)c1  12%
57. COc1ccc(-c2nc(CN3CCCCC3C)co2)cc1 (stereo unspecified)  12%
58. Cc1ccc(/C(=N/O)NC(C)C)c(OCc2ccccn2)n1  11%
59. Cc1cccc(Oc2nc(C)ccc2/C(=N/O)NC2CCCC2)c1  11%
60. CCC(C)(C)N/C(=N\O)c1cccnc1OCC(C)(C)C  11%
61. Cc1cc(C)cc(Oc2ccc(/C(N)=N/O)cn2)c1  11%
62. COc1cccc(N2CCN(Cc3coc(-c4ccc(Cl)cc4Cl)n3)CC2)c1  10%
63. CSc1ccc(Oc2nc(C)ccc2/C(=N/O)NC2CC(C)CC(C)(C)C2)cc1 (stereo unspecified)  10%
64. Cc1ccc(-c2nc(CNCC(C)(C)CN(C)C)co2)cc1  10%
65. Cc1ccc(/C(=N/O)N(C)Cc2cccnc2)c(Oc2cccnc2)n1  10%
66. CSc1ccc(Oc2cc(/C(=N/O)NCc3ccncc3)ccn2)cc1  9%
67. Cc1ccc(C)c(N2CCN(Cc3coc(-c4ccc(O)cc4)n3)CC2)c1  9%
68. COCC(C)NCc1coc(-c2ccccc2C)n1 (stereo unspecified)  9%
69. COc1ccc(OC)c(NCc2coc(-c3ccccc3C)n2)c1  8%
70. COCC(C)N/C(=N\O)c1ccnc(Oc2cccc(F)c2)c1 (stereo unspecified)  8%
71. COc1cc(C)ccc1Oc1nc(C)ccc1/C(=N/O)Nc1ccc(C(C)C)cc1  8%
72. Cc1ccc(/C(=N/O)NC2CCC2)c(Oc2ccc3ccccc3c2)n1  7%
73. CC(C)c1ccccc1Oc1ncccc1/C(N)=N/O  7%
74. Clc1ccccc1-c1nc(CNC(c2ccccc2)c2ccccc2)co1  6%
75. Cc1ccc(/C(=N/O)NC2CCc3ccccc32)c(OCc2ccccn2)n1 (stereo unspecified)  5%
76. Cc1cn(/C(=N\O)c2ccc(Oc3ccc(Cl)cc3)nc2)cn1  5%
77. Cc1cc(Oc2ccc(/C(=N/O)N3CCSCC3)cn2)cc(C(C)C)c1  4%
78. COCCN/C(=N\O)c1ccnc(Oc2cccc(C(C)C)c2)c1  4%
79. Cc1ccccc1-c1nc(CN(C)Cc2ccco2)co1  2%
80. Fc1ccc(-c2nc(CNCCN3CCCC3)co2)cc1  1%
81. CC(C)c1ccc(N/C(=N\O)c2ccnc(Oc3ccc(F)c(Cl)c3)c2)cc1  0%
82. Cc1cccc(Oc2ncccc2/C(=N/O)N(C)C2CCCCC2)c1C  -1%
83. COc1ccc(CN/C(=N\O)c2ccnc(Oc3cccc(C(C)C)c3)c2)cc1  -1%
84. CCOC(=O)C1CCCCN1Cc1coc(-c2ccc(O)cc2)n1 (stereo unspecified)  -1%
85. CN(Cc1ccccc1)Cc1coc(-c2cccc3ccccc23)n1  -2%
86. COc1ccc(Oc2ncccc2/C(=N/O)NCc2cccnc2)cc1  -2%
87. FC(F)(F)c1ccc(-c2nc(CN3CCN(C(c4ccccc4)c4ccccc4)CC3)co2)cc1  -3%
88. Cc1cc(C)cc(Oc2nc(C)ccc2/C(=N/O)NC2CC(C)CC(C)(C)C2)c1 (stereo unspecified)  -4%
89. CCN(/C(=N\O)c1ccc(C)nc1Oc1cccc(C(C)C)c1)C(C)C  -4%
90. CC1CCCN1/C(=N\O)c1cccnc1OCc1ccccc1F (stereo unspecified)  -5%
91. CSc1ccc(Oc2nc(C)ccc2/C(=N/O)N2C(C)C=CC2C)cc1 (stereo unspecified)  -5%
92. Cc1ccc(-c2nc(CN3CC[C@@H]4CCCC[C@@H]4C3)co2)cc1  -5%
93. CC1CC(C)CN(Cc2coc(-c3ccc(Br)cc3)n2)C1 (stereo unspecified)  -5%
94. CSCCN/C(=N\O)c1cccnc1OCC(C)C  -5%
95. O/N=C(\NCc1cccnc1)c1cccnc1Oc1ccc2ccccc2c1  -6%
96. Fc1ccc(N2CCN(Cc3coc(-c4ccccc4Br)n3)CC2)cc1  -6%
97. COCCN/C(=N\O)c1cccnc1OCC(C)C  -7%
98. CC(C)COc1ncccc1/C(=N/O)NC1CC(C)CC(C)(C)C1 (stereo unspecified)  -8%
99. Cc1cc(C)cc(CN/C(=N\O)c2cccnc2OCC(C)(C)C)c1  -8%
100. CCCCC(CC)CNCc1coc(-c2ccc(Br)cc2)n1 (stereo unspecified)  -12%
101. COCCN/C(=N\O)c1ccnc(Oc2ccc(SC)cc2)c1  -13%
102. Cc1nccn1/C(=N\O)c1cccnc1OCC(C)C  -13%
103. Clc1ccccc1-c1nc(CNCCc2ccccc2)co1  -15%
104. Cc1cccc(-c2nc(CNCc3ccncc3)co2)c1  -16%
105. Fc1ccc(-c2nc(CNCCN3CCCCC3)co2)cc1  -17%
106. CCN(Cc1ccccc1)Cc1coc(-c2cc(OC)c(OC)c(OC)c2)n1  -20%
107. COc1cc(CNCc2coc(-c3ccccc3Br)n2)cc(OC)c1OC  -33%

With `CCC(NCc1coc(-c2ccc(C)cc2)n1)c1ccccc1` (stereo unspecified) the “% inhibition” value was -6% and 4%.
`CC(c1ccccc1)N(C)Cc1coc(-c2ccc(C(F)(F)F)cc2)n1` (stereo unspecified) was tested, and the “% inhibition” value was 7% and -11%.
With `CCOc1ccccc1-c1nc(CN(C)C(C)c2ccccc2)co1` (stereo unspecified) the “% inhibition” value was 8% and 1%.
For `CCOc1ccc(-c2nc(CNC(CC)c3ccccc3)co2)cc1` (stereo unspecified), the “% inhibition” value was 1% and -14%.
